From PubChem BioAssay (NCATS) come the findings set out here.

Structures are written as SMILES. A number with no mark means an inactive call. Results filed as inconclusive are left out. Calls of active or inactive are those of the source. Unless noted, calls follow the shape of the dose curve; as a rule, active = well fitted curve in the direction sought with a large enough effect; inconclusive = small, poorly fitted or top-dose-only effect, or another doubt; inactive = no such curve, though single readings can be large; an effect the other way counts as inactive or inconclusive.

In experiment [1] the target is Lysosomal acid glucosylceramidase (Homo sapiens) (UniProt P04062). The experiment is described as follows: Glucocerebrosidase-p2 (AID 348; in the data active = potency below about 10 µM; also: potency is read from the fitted curve at half-maximal effect). As to conditions: purified GBA, blue fluorogenic substrate, 40 min. Put shortly:
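Normal human glucocerebrosidase (0.2 nM) with blue fluorogenic substrate (80 uM final) in citrate/phosphate pH 5.9 with 10mM sodium taurocholate, 0.01% tween-20; 40 min RT, NaOH/glycine stop; fluorescence Ex 365/Em 440; AC50 from a titration from 0.6 nM upwards.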

Experiment [2] can be described thus: AP1 Signaling Pathway (AID 357; active = well fitted curve in either direction with a large enough effect, not every such curve was filed as active; also: % is scaled to controls: 0 for no effect and ±100 for the full control effect). Conditions: ME-180 AP-1-bla reporter, EGF-induced, beta-lactamase ratio, 5 h; at 7.69 µM (top of the series) unless noted. Put shortly: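 Cells are seeded overnight, exposed to compound titrations and an EC50 level of EGF for 5 hours at 37 °C, then loaded with CCF4 dye for 2.5 hours. Beta-lactamase activity under the AP-1 element is read as a blue/green ratio.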

In experiment [3] the target is Glucocorticoid receptor (Homo sapiens) (UniProt P04150). Kind of experiment: GR-GFP Redistribution (AID 450;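 active = compounds whose dose series gives a full or clear partial fitted curve of increased nuclear translocation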; also: potency is read from the fitted curve at half-maximal effect). Conditions: U2OS GR-GFP nuclear translocation, laser cytometry, 2 h.
Chain of Glucocorticoid receptor (Homo sapiens) (P04150 whole entry, looked up, the tested form may be a part): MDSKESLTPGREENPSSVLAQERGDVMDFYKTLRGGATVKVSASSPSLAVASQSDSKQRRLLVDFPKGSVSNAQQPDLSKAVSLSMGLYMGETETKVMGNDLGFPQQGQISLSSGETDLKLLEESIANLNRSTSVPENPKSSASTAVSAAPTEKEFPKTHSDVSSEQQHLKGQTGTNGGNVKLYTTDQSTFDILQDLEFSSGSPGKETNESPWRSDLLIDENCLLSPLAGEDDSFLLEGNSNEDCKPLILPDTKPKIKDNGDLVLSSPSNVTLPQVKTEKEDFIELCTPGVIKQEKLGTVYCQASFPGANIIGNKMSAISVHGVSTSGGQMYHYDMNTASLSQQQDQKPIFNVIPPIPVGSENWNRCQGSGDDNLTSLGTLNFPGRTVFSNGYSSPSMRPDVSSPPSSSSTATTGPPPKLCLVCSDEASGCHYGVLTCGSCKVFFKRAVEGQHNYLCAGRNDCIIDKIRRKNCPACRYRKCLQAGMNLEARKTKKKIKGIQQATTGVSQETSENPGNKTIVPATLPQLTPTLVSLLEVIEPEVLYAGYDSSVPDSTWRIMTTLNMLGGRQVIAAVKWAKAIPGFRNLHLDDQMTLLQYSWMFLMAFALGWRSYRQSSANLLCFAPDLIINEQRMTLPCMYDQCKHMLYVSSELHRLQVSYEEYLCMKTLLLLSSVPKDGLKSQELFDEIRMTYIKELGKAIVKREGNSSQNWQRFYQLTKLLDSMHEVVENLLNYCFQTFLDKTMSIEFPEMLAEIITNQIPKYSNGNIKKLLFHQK
For experiment [4] the target is unchanged. The experiment is described as follows: GR-EFC Redistribution (AID 451; calls by dose curve; also: potency is read from the fitted curve at half-maximal effect). Conditions: CHO-K1 GR-EFC translocation, beta-gal luminescence, 2 h. Put shortly: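 CHO-K1 cells expressing nuclear EA and GR-ED fragments of b-gal; compounds titrated up to 46 uM final, 2 h at 37 C. GR nuclear translocation read as complemented b-gal luminescence after 1 h RT detection.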

Experiment [5] concerns the target Mitogen-activated protein kinase 10 (Mus musculus) (UniProt Q61831). Kind of experiment: JNK3 AlphaScreen Assay (AID 530; active = well fitted curve in either direction with a large enough effect, not every such curve was filed as active;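 also: kinase came from lysate of stimulated human HepG2 cells; signal reports phosphorylation of biotinylated GST-cJun 1-79 at Ser73 with 10 µM ATP; % is scaled to controls: 0 for no effect and ±100 for the full control effect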). As to conditions: JNK3 lysate, c-Jun phosphorylation; series mostly up to 57.1 µM. An outline of the steps:
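HepG2 lysate (IL-1b/TNFa pre-activated) + biotin-GST-cJun 1-79 + anti-pSer73 cJun; cpd titration, 15 min RT; ATP 10 uM start; Tris pH 7.6, MgCl2, DTT, vanadate; beads in EDTA buffer; AlphaScreen.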

Experiment [6] addresses 3',5'-cyclic-AMP phosphodiesterase 4B (Homo sapiens) (UniProt Q07343). The experiment is described as follows: qHTS Assay for Inhibitors of PDE-IV (AID 607; active = well fitted activation curve with a large enough effect in the main read-out, with a control signal flat, not every such curve was filed as active; also: % of control where 0% means no effect). As to conditions: HEK293 ACTOne CNG channel cells, membrane potential fluorescence; series mostly up to 22.9 µM. Put shortly:
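The readout is membrane depolarisation from a cAMP-sensing CNG channel, detected with a potential dye at ex 535/em 590. Cells were HEK293-derived (endogenous PDE-IV) at 1000 cells/well, titrated up to 22.9 uM final.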
For orientation: Quantitative high-throughput screening tests each substance at several concentrations.

The target in experiment [7] is Cytochrome P450 3A4 (Homo sapiens) (UniProt P08684). The experiment is described as follows: qHTS Assay for Activators of Cytochrome P450 3A4 (AID 885). Also: nearly all actives have a fitted effect of over 65% in size. As to conditions: recombinant CYP3A4, Luciferin-PPXE luminescence, 60 min; series mostly up to 57.1 µM. Put shortly:
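Activators are scored by enhanced luminescence from CYP3A4 conversion of luciferin-PPXE (25uM, equal to KM) to luciferin, after 60 min at RT with an NADPH-regenerating system.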

Experiment [8] concerns the target Dual specificity protein kinase CLK4 (Homo sapiens) (UniProt Q9HAZ1). Kind of experiment: qHTS Assay for Inhibitors of CDC-like Kinase 4 (Kinase-Glo Assay) (AID 1770). Also: nearly all actives have a fitted effect of over 65% in size. Also: potency is read from the fitted curve at half-maximal effect. As to conditions: recombinant Clk4, Kinase-Glo ATP depletion luminescence; series mostly up to 66.7 µM. Put shortly:
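Readout: Kinase-Glo luminescence from ATP left after a 4.5 h room-temperature reaction of 25 nM Clk4 with 100 uM RS peptide and 1 uM ATP (final). Buffer: 25 mM Tris pH 7.5, 10 mM MgCl2.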

For experiment [9] the target is unchanged. The experiment is described as follows: qHTS Assay for Inhibitors of CDC-like Kinase 4 (ADP-Glo Assay) (AID 1771). Also: nearly all actives have a fitted effect of over 70% in size. Also: potency is read from the fitted curve at half-maximal effect. Conditions: recombinant CLK4, ADP-Glo luminescence; series mostly up to 80 µM. Put shortly: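 In this ADP-Glo format, 1 uM ATP and 100 uM RS peptide served as substrates for 25 nM Clk4 in Mg2+/EGTA/DTT/Triton buffer; reactions ran 1 hr at room temperature before luminescent ADP quantification.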

The target is the same in experiment [10]. The experiment is described as follows: qHTS Assay for Inhibitors of CDC-like Kinase 4 (ADP-FP Assay) (AID 1795). Also: nearly all actives have a fitted effect of over 60% in size. Also: potency is read from the fitted curve at half-maximal effect. As to conditions: Transcreener ADP fluorescence polarization; series mostly up to 50 µM. An outline of the steps:
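FP readout: Orange Transcreener ADP2 tracer (4 nM) plus ADP antibody, read after 30 min at room temperature. Kinase step: 6.25 nM Clk4, 100 uM RS peptide, 1 uM ATP, pH 7.5, 1 h.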

The target in experiment [11] is Ubiquitin carboxyl-terminal hydrolase 1 (Homo sapiens) (UniProt O94782). The experiment is described as follows: Inhibitors of USP1/UAF1: Pilot qHTS (AID 504865).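 Also: rhodamine fluorescence freed from ubiquitin-rhodamine substrate followed over time; top concentration of the series differs between compounds; % is scaled to controls: 0 for no effect and ±100 for the full control effect; nearly all actives have a fitted effect of over 35% in size.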 Conditions: purified USP1/UAF1, Ub-rhodamine cleavage fluorescence; series mostly up to 54.9 µM. An outline of the steps:
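1nM USP1/UAF1 + cpd, 15 min RT; start w/ Ub-Rho 150nM final; kinetic FL 480/540 nm, 6 reads q60 s. Buffer 50mM HEPES pH 7.8, 0.5mM EDTA, 1mM TCEP, 0.01% Tween-20, 0.1 mg/ml BSA.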

Experiment [12] can be described thus: Primary qHTS for small molecule stabilizers of the endoplasmic reticulum resident proteome: Secreted ER Calcium Modulated Protein (SERCaMP) assay (AID 1508630). Also: % is scaled to controls: 0 for no effect and ±100 for the full control effect. As to conditions: SH-SY5Y GLuc-SERCaMP (Gaussia luciferase released on ER calcium loss) secretion, thapsigargin, luminescence; series mostly up to 38.4 µM. Put shortly: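 The SH-SY5Y reporter protocol was run at 3 concentrations up to 38.3 uM (primary) or 11 concentrations (follow-up): 16 h compound, 100 nM thapsigargin for 4 h, then extracellular luciferase luminescence.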

The target of experiment [13] is Cytochrome P450 1A2 (Homo sapiens) (UniProt P05177). The experiment is described as follows: p450-cyp1a2 (AID 410; calls by dose curve; also: potency is read from the fitted curve at half-maximal effect). Conditions: recombinant CYP1A2, luciferin-ME demethylation, luminescence; series mostly up to 57 µM. Put shortly: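 Read-out is luminescence from luciferin produced by CYP1A2 demethylation of Luciferin-ME (100uM, at Km). Detection reagent stopped the 60 min NADPH-dependent reaction; signals were normalized to 57 uM furafylline.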
Chain of Cytochrome P450 1A2 (Homo sapiens) (P05177 whole entry, looked up): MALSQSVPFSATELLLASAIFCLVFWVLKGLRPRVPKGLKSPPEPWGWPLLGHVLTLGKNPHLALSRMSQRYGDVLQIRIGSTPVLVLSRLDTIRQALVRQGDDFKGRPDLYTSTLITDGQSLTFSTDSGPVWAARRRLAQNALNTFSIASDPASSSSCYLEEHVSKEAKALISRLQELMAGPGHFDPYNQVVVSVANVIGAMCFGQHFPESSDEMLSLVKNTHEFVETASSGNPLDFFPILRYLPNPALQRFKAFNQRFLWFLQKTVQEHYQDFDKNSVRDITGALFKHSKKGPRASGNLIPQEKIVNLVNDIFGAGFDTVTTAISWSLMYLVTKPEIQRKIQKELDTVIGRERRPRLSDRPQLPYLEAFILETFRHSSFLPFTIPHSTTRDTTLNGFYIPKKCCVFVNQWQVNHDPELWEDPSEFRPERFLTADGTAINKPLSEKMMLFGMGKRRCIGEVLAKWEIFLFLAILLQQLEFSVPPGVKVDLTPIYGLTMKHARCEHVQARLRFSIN

The nature of experiment [14]: NFAT Signaling Pathway (AID 444; active = well fitted curve in either direction with a large enough effect, not every such curve was filed as active;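 also: carbachol stimulus at about its EC50 of 1 µM final; % is scaled to controls: 0 for no effect and ±100 for the full control effect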). Conditions: Jurkat NFAT-bla M1, carbachol, beta-lactamase ratio, 5 h; at 7.69 µM (top of the series) unless noted. Put shortly: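 Jurkat cells with NFAT-driven β-lactamase reporter and co-expressed M1 receptor, stimulated with carbachol (final 1 uM, ~EC50), compound titration, 5 h at 37 °C. CCF4 loaded 1 h at RT; 460/530 nm ratio gave %activity and AC50.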

The nature of experiment [15]: qHTS Assay for Identification of Small Molecule Agonists for Hypoxia Response Element Signaling Pathway (AID 914; active = well fitted activation curve with a large enough effect in the signal ratio, with a control signal flat, not every such curve was filed as active; the % refers to the signal ratio; also: potency is read from the fitted curve at half-maximal effect; as to activation: % of control where 0% means no effect). Conditions: ME-180 HRE-bla reporter, beta-lactamase ratio, CoCl2, 17 h; activation: stronger effect = higher value. Put shortly:
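Positive modulation of EC50 CoCl2-induced hypoxia response element signaling is measured in ME-180 cells with a beta-lactamase reporter. Compounds are titrated, incubation runs 17 hours, and %Activity derives from the blue/green ratio.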

Experiment [16] can be described thus: Stat Signaling Pathway (AID 446; active = well fitted curve in either direction with a large enough effect, not every such curve was filed as active). Conditions: ME-180 (cervical carcinoma) SIE beta-lactamase reporter, IL-6 stimulated, 5 h; at 7.69 µM (top of the series) unless noted. Put shortly: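 Emission at 460 and 530 nm (excitation 405 nm) reports SIE-controlled beta-lactamase in ME-180 cells. Cells received compound with 40 pM IL-6 for 5 hrs at 37 C; data scaled between 300 pM IL-6 and 125 nM JAK-inhibitor controls.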

In experiment [17] the target is Cytochrome P450 3A4 (Homo sapiens) (UniProt P08684). Kind of experiment: qHTS Assay for Inhibitors and Substrates of Cytochrome P450 3A4 (AID 884). Also: potency is read from the fitted curve at half-maximal effect; nearly all actives have a fitted effect of over 50% in size. As to conditions: recombinant CYP3A4, Luciferin-PPXE luminescence; series mostly up to 57.1 µM. An outline of the steps:
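Luminescent readout of luciferin produced by CYP3A4 (20 nM) dealkylation of Luciferin-PPXE, 25 uM (its KM). NADPH-driven reaction ran 60 min at RT after 10 min compound preincubation; data scaled to 57 uM ketoconazole as 100% inhibition.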

Chain of Cytochrome P450 3A4 (Homo sapiens) (P08684 whole entry, looked up): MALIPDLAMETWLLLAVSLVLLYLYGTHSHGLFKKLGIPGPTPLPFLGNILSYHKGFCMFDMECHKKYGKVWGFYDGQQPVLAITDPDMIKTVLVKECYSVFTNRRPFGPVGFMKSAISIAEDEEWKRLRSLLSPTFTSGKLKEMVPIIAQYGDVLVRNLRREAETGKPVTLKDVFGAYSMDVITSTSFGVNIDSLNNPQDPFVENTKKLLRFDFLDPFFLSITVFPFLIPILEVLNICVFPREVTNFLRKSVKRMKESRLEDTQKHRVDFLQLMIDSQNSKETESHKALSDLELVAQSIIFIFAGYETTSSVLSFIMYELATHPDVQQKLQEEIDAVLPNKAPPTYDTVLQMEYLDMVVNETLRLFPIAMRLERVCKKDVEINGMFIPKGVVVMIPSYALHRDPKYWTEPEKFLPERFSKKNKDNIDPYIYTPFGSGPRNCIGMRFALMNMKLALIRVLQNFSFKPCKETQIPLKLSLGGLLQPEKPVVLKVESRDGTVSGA
Chain of Dual specificity protein kinase CLK4 (Homo sapiens) (Q9HAZ1 whole entry, looked up): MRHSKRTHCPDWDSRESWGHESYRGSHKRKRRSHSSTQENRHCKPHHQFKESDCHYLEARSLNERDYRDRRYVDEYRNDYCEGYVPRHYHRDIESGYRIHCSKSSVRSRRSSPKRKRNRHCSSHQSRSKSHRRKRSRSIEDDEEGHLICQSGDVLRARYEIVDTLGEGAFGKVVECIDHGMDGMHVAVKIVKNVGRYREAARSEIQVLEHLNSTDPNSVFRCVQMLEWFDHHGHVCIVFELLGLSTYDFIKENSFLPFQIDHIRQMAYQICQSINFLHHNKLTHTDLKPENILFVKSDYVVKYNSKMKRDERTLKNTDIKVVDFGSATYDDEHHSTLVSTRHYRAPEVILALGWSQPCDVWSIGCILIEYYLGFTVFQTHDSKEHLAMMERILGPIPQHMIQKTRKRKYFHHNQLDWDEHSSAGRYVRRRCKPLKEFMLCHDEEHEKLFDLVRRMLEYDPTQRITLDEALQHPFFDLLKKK
Chain of Ubiquitin carboxyl-terminal hydrolase 1 (Homo sapiens) (O94782 whole entry, looked up): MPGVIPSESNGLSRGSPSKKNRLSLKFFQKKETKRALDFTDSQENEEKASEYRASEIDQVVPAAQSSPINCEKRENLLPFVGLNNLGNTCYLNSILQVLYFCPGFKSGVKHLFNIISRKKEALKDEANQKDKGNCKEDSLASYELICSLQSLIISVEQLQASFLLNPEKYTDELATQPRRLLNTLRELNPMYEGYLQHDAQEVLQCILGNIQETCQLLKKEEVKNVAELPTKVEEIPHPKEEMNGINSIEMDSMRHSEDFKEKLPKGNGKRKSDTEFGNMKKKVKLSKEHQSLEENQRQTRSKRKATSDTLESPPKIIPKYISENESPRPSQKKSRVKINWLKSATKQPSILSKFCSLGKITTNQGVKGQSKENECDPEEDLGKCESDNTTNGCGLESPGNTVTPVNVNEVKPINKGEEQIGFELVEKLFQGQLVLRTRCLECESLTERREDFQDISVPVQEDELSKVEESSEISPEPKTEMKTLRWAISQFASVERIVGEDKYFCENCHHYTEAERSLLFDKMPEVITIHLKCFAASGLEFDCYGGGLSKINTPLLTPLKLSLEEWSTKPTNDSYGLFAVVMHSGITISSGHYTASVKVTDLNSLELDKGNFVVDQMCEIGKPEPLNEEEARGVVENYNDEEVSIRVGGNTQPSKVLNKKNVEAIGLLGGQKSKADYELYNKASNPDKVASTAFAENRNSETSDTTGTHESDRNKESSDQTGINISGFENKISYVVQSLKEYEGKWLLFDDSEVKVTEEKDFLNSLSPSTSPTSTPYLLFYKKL
Chain of 3',5'-cyclic-AMP phosphodiesterase 4B (Homo sapiens) (Q07343 whole entry, looked up): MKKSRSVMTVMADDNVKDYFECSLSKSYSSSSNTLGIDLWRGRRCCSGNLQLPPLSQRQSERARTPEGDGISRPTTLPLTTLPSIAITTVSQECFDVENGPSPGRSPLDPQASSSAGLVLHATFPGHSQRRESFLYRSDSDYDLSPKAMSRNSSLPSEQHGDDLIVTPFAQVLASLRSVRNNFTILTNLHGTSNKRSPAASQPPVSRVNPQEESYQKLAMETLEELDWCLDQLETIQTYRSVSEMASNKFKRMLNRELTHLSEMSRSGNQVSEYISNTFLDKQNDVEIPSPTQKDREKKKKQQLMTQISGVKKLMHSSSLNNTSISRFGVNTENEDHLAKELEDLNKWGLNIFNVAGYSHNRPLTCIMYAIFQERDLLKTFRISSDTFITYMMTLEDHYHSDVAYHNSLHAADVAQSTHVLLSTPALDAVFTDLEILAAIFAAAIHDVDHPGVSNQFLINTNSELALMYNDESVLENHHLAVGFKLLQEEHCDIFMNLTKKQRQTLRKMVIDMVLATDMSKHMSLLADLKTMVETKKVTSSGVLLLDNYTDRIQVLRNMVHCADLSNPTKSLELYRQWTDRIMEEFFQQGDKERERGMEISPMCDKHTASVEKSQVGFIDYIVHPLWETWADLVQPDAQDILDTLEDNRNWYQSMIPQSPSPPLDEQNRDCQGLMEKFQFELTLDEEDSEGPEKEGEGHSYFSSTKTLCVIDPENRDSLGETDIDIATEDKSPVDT
Chain of Lysosomal acid glucosylceramidase (Homo sapiens) (P04062 whole entry, looked up): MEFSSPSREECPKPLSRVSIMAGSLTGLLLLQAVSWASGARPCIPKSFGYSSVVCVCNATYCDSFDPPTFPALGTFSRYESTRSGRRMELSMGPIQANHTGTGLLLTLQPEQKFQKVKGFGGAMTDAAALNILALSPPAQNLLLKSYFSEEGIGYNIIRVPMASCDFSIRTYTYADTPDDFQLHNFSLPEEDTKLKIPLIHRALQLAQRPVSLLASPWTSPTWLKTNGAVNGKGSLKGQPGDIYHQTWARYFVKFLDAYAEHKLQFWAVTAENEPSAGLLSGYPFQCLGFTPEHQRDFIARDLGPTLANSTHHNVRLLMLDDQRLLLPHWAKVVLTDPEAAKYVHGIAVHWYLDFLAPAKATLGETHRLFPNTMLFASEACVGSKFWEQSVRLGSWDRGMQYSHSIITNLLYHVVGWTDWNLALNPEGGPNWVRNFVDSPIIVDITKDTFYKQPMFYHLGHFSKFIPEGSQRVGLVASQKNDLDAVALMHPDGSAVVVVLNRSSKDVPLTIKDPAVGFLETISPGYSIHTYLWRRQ

With `CN(C)c1ncc2nc(-c3cccs3)c(=O)n(Cc3cccs3)c2n1`, the Potency is greater than 11.4 µM in experiment [1], greater than 9.22 µM in [3] and greater than 46 µM in [4]. Further, the activity change, negative = inhibition in experiment [2] is 21.5%. Besides, the Potency entry in experiment [5], in experiment [6], in [7], in [8], in experiment [9] and in experiment [10] was “inactive” each time. In addition, the Potency entry in experiment [11] is “inactive”. Further, in [12], the outcome was inactive.
`CCNc1ncc2nc(-c3ccc(F)cc3)c(=O)n(Cc3ccc(F)cc3)c2n1`: the Potency in experiment [1] was greater than 11.4 µM; in experiment [13] it was 20 µM (active); in experiment [3] it was greater than 9.22 µM; in [4], greater than 46 µM; in experiment [15], 1.58 µM (active). The activity change, negative = inhibition in experiment [14] is 18.8%. Moreover, the Potency entry in [5], in [6], in [8], in experiment [9] and in experiment [10] was “inactive” in each case. Further, the result in [12] was inactive.
On to `COc1ccc(-c2nc3cnc(N(C)C)nc3n(C3CC3)c2=O)cc1`, for which the Potency is greater than 11.4 µM in experiment [1], greater than 9.22 µM in experiment [3] and greater than 46 µM in [4]. In addition, the activity change, negative = inhibition in [2] was -0.159%. Also, in [16], the activity, negative = inhibition was 24.2%. Moreover, the Potency result in experiment [5], in [6], in experiment [8], in experiment [9], in [10] and in experiment [11] was “inactive” throughout. For the same compound, the result in experiment [12] was inactive.
As for `CS(=O)(=O)Nc1cccc(-c2ccc3ncnc(NCc4cccs4)c3c2)c1`, the Potency in [1] was greater than 11.4 µM; in experiment [13], 0.0794 µM (active); in experiment [3] it was greater than 46 µM; in experiment [4], greater than 46 µM; in experiment [17] it was 3.16 µM (active); in experiment [8], 7.94 µM (active). The results for the Potency in [9] and in [10] were 7.94 µM (active) and 5.01 µM (active), respectively. The Potency entry in experiment [5], in experiment [7] and in experiment [11] was “inactive” each time. In addition, in [12], the result was inactive.
Regarding `Cn1cc(-c2nc3cncnc3n(Cc3ccccc3Cl)c2=O)c2ccccc21`, the Potency is greater than 11.4 µM in experiment [1], 3.16 µM (active) in [13], greater than 9.22 µM in [3] and greater than 46 µM in [4]. Moreover, in experiment [14], the activity change, negative = inhibition was 3.77%. The Potency entry in [6], in [7], in experiment [8], in experiment [9], in [10] and in [11] was “inactive” throughout. Besides, in experiment [15], the activation was 15.7%. Besides, the outcome in experiment [12] was inactive.
For the compound `c1cncc(-c2cncnc2NCc2cccs2)c1`, the Potency in experiment [1] is greater than 11.4 µM; in [13], 0.316 µM (active); in [3] it was greater than 46 µM; in experiment [4] it was greater than 46 µM; in experiment [17], 2 µM (active). Also, in [14], the activity change, negative = inhibition is 23.6%. For the same compound, the activity, negative = inhibition in experiment [16] was -4.79%. In addition, the Potency entry in [5], in experiment [6], in experiment [7], in experiment [8], in experiment [9] and in [10] was “inactive” in each case. Further, the Potency result in [11] was “inactive”. The outcome in experiment [12] was inactive.
In the case of `CN(C)c1ncnc2ccc(-c3cccc(C#N)c3)cc12`, the Potency in [1] is greater than 11.4 µM; in experiment [3], greater than 46 µM; in [4], greater than 46 µM; in experiment [8], 14.1 µM (active); in experiment [9] it was 15.8 µM (active). Further, the activity change, negative = inhibition in experiment [2] was -26.8%. In [16], the activity, negative = inhibition is 21.1%. The Potency entry in experiment [5], in experiment [6], in experiment [10] and in experiment [11] was “inactive” each time. For the same compound, the outcome in [12] was inactive.
